# Compound activity as filed in PubChem.
# TWEAK-Fn14 inh: TWEAK-Fn14 signaling inhibition | TWEAK-stimulated Fn14 reporter cells, luciferase luminescence, 8 h | inhibition, % at 10 µM | 360,000 compounds, 2% hits | AID 1159606; in the data active means inhibition above about 50%
# Shn3 inh set2: reduces Shn3 3'UTR luciferase signal in osteoblasts; Clone20 osteoblast Shn3 3'UTR firefly luciferase, 24 h; 360,000 compounds, 0.52% hits; inhibition, % at 12.5 µM;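 active means mean inhibition of at least 75% with every replicate also reaching 75%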;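 further: 0% = median of neutral control wells and 100% = pilot-screen positive control compound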
# TROY NFkB inh: inhibitors of TROY-dependent NF-kB signaling | Q293 LMP1-TROYcd NF-kB luciferase reporter, 4 h | 360,000 compounds, 0.98% hits | inhibition, % at 10 µM;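 active means compounds whose plate-normalised and pattern-corrected inhibition of the luciferase reporter signal at the single screening dose is 50% or more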
# TRPM1 prom inh: MITF TRPM1 promoter inhibition in SK-MEL-5 cells | inhibition, % at 12.5 µM | SK-MEL-5 TRPM1 promoter luciferase, 24 h | 330,000 compounds, 0.83% hits;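 active means mean inhibition across replicates of 60% or more, whatever share of single replicates reaches that level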
# Peg3 prom inh: reduces Peg3 promoter-driven luciferase expression in HeLa. inhibition, % at 20 µM. 360,000 compounds, 1.7% hits. HeLa PEG-Prom luciferase reporter, luminescence, overnight;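 active means inhibition of at least 50% at 20 µM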
# LMP1 NFkB inh: inhibitors of Epstein-Barr LMP1-induced NF-kappaB reporter. 350,000 compounds, 0.69% hits. inhibition, % at 12.5 µM. LMP1-induced NF-kappaB luciferase reporter cells, luminescence; in the data active means inhibition above about 41%;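 further: 0% = neutral control wells and 100% = reference inhibitor control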
# Active calls of the source: *; / = no result shown. Rows were chosen to be rich in hits. Some 4.1% of all compounds tested hit in one or more screens of this group.
SMILES,TWEAK-Fn14 inh,Shn3 inh set2,TROY NFkB inh,TRPM1 prom inh,Peg3 prom inh,LMP1 NFkB inh
CCN1C[C@]2(COC)CC[C@H](OC)[C@@]34C1[C@]1(OCO[C@@]15C[C@H](OC)[C@H]1C[C@@H]3[C@@H]5[C@H]1OC)[C@@H](O)[C@H]24,-2,89*,-1,8,-2,56*
CN1C(=O)C(C)(C2=CCCCC2)C(=O)NC1=S (configuration not stated),17,-6,2,3,93*,1
CCOC(=O)c1ccc(-[n+]2c(-c3ccccc3)cc(-c3ccccc3)cc2-c2ccccc2)cc1,/,/,/,77*,/,38
CCCCCn1c(=O)c(C(=O)NCc2ccccc2Cl)c(O)c2ccccc21,11,-6,-4,7,10,12
CCOC(=O)CC1=C(C(=O)OCC)C2(C(=O)N1CC(=O)OC)C(C#N)=C(N)Oc1ccccc12 (configuration not stated),12,-16,-5,14,9,-5
CN1CCN(c2c(C#N)c(C(F)(F)F)nn2C)CC1,-2,-7,3,3,4,9
COc1ccc(C[C@H]2NC[C@H](O)[C@H]2OC(C)=O)cc1,97*,94*,82*,83*,94*,91*
O=C1NC2C(=CC(O)C(O)C2O)c2cc3c(cc21)OCO3 (configuration not stated),100*,90*,79*,67*,98*,78*
COc1ccc(-c2cc(=NCCCCCC(=O)O)c3cc(C)ccc3o2)cc1,-36,-29,-59,-18,-128,-4
CN(C)c1ccc(-[n+]2c(-c3ccccc3)cc(-c3ccccc3)cc2-c2ccccc2)cc1,66*,94*,47,92*,72*,34
CCOC(=O)c1cccc(-[n+]2c(-c3ccccc3)cc(-c3ccccc3)cc2-c2ccccc2)c1,24,-2,-3,68*,27,5
CC(C)(C)c1cc(C=C(C#N)C#N)cc(C(C)(C)C)c1O,73*,93*,57*,84*,56*,24
Cc1ccc(NC(=O)c2ncn(CCCNCCN3CCOCC3)n2)cc1C,70*,10,-1,3,-5,-1
O=C1NCN(c2ccccc2)C12CCN(C(c1nnnn1-c1ccc3c(c1)OCCO3)C1CC1)CC2 (configuration not stated),17,-3,-13,/,22,/
COC(=O)C1=C(c2ccc(OC(F)(F)F)cc2)C[C@@H]2CC[C@H]1N2C(=O)NC1CC1,13,-10,1,-4,-10,0
C[C@H]1C[C@@H](C)C(=O)[C@@H]([C@H](O)CC2CC(=O)NC(=O)C2)C1,86*,90*,66*,/,90*,74*
O=P(N1CC1)(N1CC1)N1CCc2ccccc21,32,3,0,6,1,-3
C[C@]12CC[C@H]3[C@@H](CC[C@]4(O)C[C@@H](O)CC[C@]34C=O)[C@@]1(O)CC[C@@H]2C1=CC(=O)OC1,75*,2,40,86*,94*,38
CCN1CC2([N+](=O)[O-])CC=C(Cl)C([N+](=O)[O-])(C1)C2 (configuration not stated),-9,15,-5,12,0,-5
CCCCn1c(N)c(C(=O)NCCN2CCOCC2)c2nc3ccccc3nc21,3,0,64*,8,9,-5
CCN(CC)C(=O)c1ccc(NC(=O)CCCSc2ccccc2)cc1,-4,10,-4,-3,-7,-4
c1ccc2[nH]c(CCN3CCCCC3)nc2c1,-13,-6,-15,/,-5,-3
COc1ccc(-n2c(O)c(C=NCCN3CCN(C(C)=O)CC3)c(=O)[nH]c2=S)cc1,12,7,7,11,4,1
COc1cccc(C(c2nnnn2Cc2ccccc2)N2CCC(n3c(=O)[nH]c4ccccc43)CC2)c1OC (configuration not stated),39,-2,30,/,73*,/
Cn1nc(-c2ccc(OCC(=O)N3CCN(Cc4ccccc4)CC3)cc2)c2ccccc2c1=O,21,89*,27,10,37,21
SMILES,TWEAK-Fn14 inh,Shn3 inh set2,TROY NFkB inh,TRPM1 prom inh,Peg3 prom inh,LMP1 NFkB inh
CN(CC1COc2ccccc2O1)c1nc(-c2cccnc2)nc2ccccc12 (configuration not stated),32,24,21,-17,51*,1
O=C1NCN(c2ccccc2)C12CCN(C(c1ccccc1OC(F)(F)F)c1nnnn1Cc1ccccc1)CC2 (configuration not stated),48,21,21,/,91*,/
Cc1ccc(-c2cc(-c3ccc(C)cc3)[n+](C)o2)cc1,19,82,-8,63*,3,3
O=C(CSC1c2ccccc2-c2ccccc21)N/N=C/c1ccc(C(=O)O)cc1,-5,11,1,17,9,4
Cc1cccc(C)c1-n1nnnc1C(c1cc2ccccc2o1)N1CCC(n2c(=O)[nH]c3ccccc32)CC1 (configuration not stated),102*,96*,77*,/,102*,/
CN1CCc2cc(O)cc3c2[C@H]1Cc1ccc(O)c(O)c1-3,4,6,-2,-12,3,-9
CC(=O)O[C@H]1CC[C@@]2(C)C(=CC[C@@H]3[C@@H]2CC[C@]2(C)C(=O)CC[C@@H]32)C1,-19,72,4,-7,7,10
COC1CCC(OC2CC(C3(C)CCC4(CC(O)C(C)C(C(C)/C=C(\C)C(=O)C(C)CC(C)C(=O)O)O4)O3)OC3(OC(C4OC(O)(CO)C(C)CC4C)CC3C)C2C)OC1C (configuration not stated),50*,79,55*,84*,98*,-10
CC(CCN1CC1)=NNC(=O)Nc1cccc2ccccc12,58*,2,37,5,-15,2
CCOC(=O)C1=C(C)OC(N)=C(C#N)C12C(=O)Nc1ccc(C)cc12 (configuration not stated),5,2,5,6,14,4
Cn1cccc1/C=C1/C(=O)NC(=O)N(Cc2ccc(F)cc2)C1=O,-23,25,26,17,23,11
O=Cc1cn(Cc2ccccc2[N+](=O)[O-])c2ccccc12,43,11,28,-1,21,4
CN1CN(c2ccccc2)C2(CCN(CCCSc3ccccc3NC(=O)/C=C/c3ccccc3)CC2)C1=O,4,59,21,69*,32,11
COc1ccc(C=C2C(=O)NC(=S)NC2=O)cc1,-1,9,-2,6,0,-2
NN=C1C(Cl)=C(Cl)C(Cl)=C1Cl,11,-19,4,/,-40,-19
COC(=O)C1=CCCN(C)C1,-10,12,-5,0,-1,1
CCOC(=O)C1(c2ccccc2)CCN(CC(=O)Nc2cccc3ccccc23)CC1,22,20,5,5,15,-1
Cc1ccc(S(=O)(=O)CC(=O)c2cc(C)c(OC(=O)N(C)C)c(C)c2)cc1,-1,-6,-12,3,-19,-6
CCC(=O)O[C@H]1CC[C@H]2[C@@H]3CCC4=CC(=O)CC[C@]4(C)[C@H]3CC[C@]12C,-22,13,20,2,53*,87*
Cn1cnnc1Sc1cc(N2CCNCC2)ccc1[N+](=O)[O-],4,-6,8,-3,3,1
